Bioassay records (PubChem)
Sampled rows, rich in hits. Any-hit rate of the full collection: about 2.9%.
Vif imaging: blocks HIV Vif function | inhibition, % at 7.49 µM | AID 602346 | HEK293T cells, Vif self-association by quenched fluorescence, imaging, 24 h | hit rate 0.35% among 340,000; in the data active means inhibition above about 50%, passing the limit was not always enough; inconclusive means no clear call, values can overlap the other calls; inactive means below about 31%
Glyco luc inh: blocks N-linked glycosylation in D54 reporter cells; D54 ERlucT glycosylation luciferase reporter, 24 h; percent of 100 nM tunicamycin response; reporter increase, % at 12.5 µM; hit rate 0.23% among 360,000;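 active means mean luciferase reporter signal, scaled so untreated is 0 and the glycosylation-blocking control 100, at or above a set limit in every replicate; inconclusive means mean reaches the limit but not every replicate does; inactive means mean below the limit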;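 further: luciferase carries N-glycosylation sites so blocking glycosylation raises the light; 0% = median of neutral control wells and 100% = median of 100 nM tunicamycin wells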
PvdQ inh: blocks Pseudomonas aeruginosa PvdQ acylase activity; purified PvdQ acylase, fluorescence plate reader; inhibition, % at 10 µM; hit rate 0.063% among 340,000; in the data active means inhibition above about 30%, passing the limit was not always enough; inconclusive means no clear call, values can overlap the other calls;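 further: 0% = vehicle neutral wells and 100% = reference inhibitor wells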
esBAF inh: blocks esBAF chromatin remodeling in mouse ES cells. Bmi1-luciferase knock-in reporter, 24 h; 100% = twice the neutral-well signal. reporter increase, % at 12.5 µM. hit rate 2% among 350,000; in the data active means activation above about 40%; inconclusive means no clear call, values can overlap the other calls;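 further: 0% = median of the plate's neutral control wells and 100% = double that signal; a rise in the Bmi1 reporter signal indicates esBAF inhibition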
Wnt bcat act: activates Wnt/beta-catenin signaling in a reporter cell assay; activator, plate reader; activation, % at 9.35 µM; hit rate 1.2% among 300,000; in the data active means activation above about 30%, passing the limit was not always enough; inconclusive means no clear call, values can overlap the other calls;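 further: 0% = neutral control wells and 100% = positive control wells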
MITF TRPM1 HTS: increases MITF-driven TRPM1 promoter luciferase signal. SK-MEL-5 TRPM1-promoter luciferase, 24 h; % of positive control, neutral wells = 0. activation, % at 12.5 µM. hit rate 0.75% among 300,000;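 active means mean activation of at least 80% with every replicate also reaching 80%; inconclusive means mean reaches 80% but some replicate falls short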;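 further: 0% = neutral control wells and 100% = parthenolide positive control wells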
The depositor's hits bear a star.

Screening CC(=O)Nc1ccc(Nc2cc(C)c3ccccc3n2)cc1 returned Vif imaging -3.7, Glyco luc inh -2.5, PvdQ inh -11.2, esBAF inh 4.3 and Wnt bcat act -0.5.
For CCCCNc1c(-c2ccc(OC)c(Sc3ccc(OC)cc3)c2)nc2cnccn12 the results were Vif imaging 60.7*, Glyco luc inh -1.0, PvdQ inh 0.1, esBAF inh -7.7, Wnt bcat act -3.5 and MITF TRPM1 HTS -2.3.
Screening COc1ccc(-n2nc(C(=O)NCC(=O)Nc3cccc(Cl)c3)c3ccccc3c2=O)cc1OC returned Vif imaging 53.1*, Glyco luc inh 3.9, PvdQ inh -10.8, esBAF inh -0.3, Wnt bcat act -7.1 and MITF TRPM1 HTS -3.6.
C[C@@H]1CN([C@@H](C)CO)C(=O)c2cc(NC(=O)NC3CCCCC3)ccc2O[C@@H](C)CCCCO[C@@H]1CN(C)S(=O)(=O)c1cccs1 was read as esBAF inh -1.2.
Screening C[C@@H]1CN([C@@H](C)CO)C(=O)c2cccc(NC(=O)Nc3ccc(F)cc3)c2O[C@H]1CN(C)Cc1ccc(C(=O)O)cc1 returned esBAF inh 6.1.
For CCc1c(C)c(C#N)c2nc3ccccc3n2c1NCCN(C)C the results were Glyco luc inh -2.1, PvdQ inh -8.1, esBAF inh 12.6 and MITF TRPM1 HTS -9.5.
Screening N#Cc1c(C(F)(F)F)cc(-c2ccco2)nc1SCc1ccccn1 returned Vif imaging -3.6, Glyco luc inh 0.6, PvdQ inh 7.6, esBAF inh 4.1 and MITF TRPM1 HTS 8.5.
Screening N#C/C(=C\c1ccc(N2CCOCC2)o1)c1ccccc1 returned Vif imaging 16.9, Glyco luc inh -2.1, PvdQ inh 10.9, esBAF inh 93.6*, Wnt bcat act 1.1 and MITF TRPM1 HTS 86.8*.
For COc1cc(/C=N/NC(=O)CNC(=O)c2ccccc2)ccc1OC(=O)c1cccs1 the results were Vif imaging 1.8, Glyco luc inh 1.0, PvdQ inh -14.1, esBAF inh 0.3, Wnt bcat act 33.3* and MITF TRPM1 HTS 13.4.
For Oc1ccc(-c2nc3ccccc3s2)c(O)c1 the results were Vif imaging -1.9, Glyco luc inh -1.2, PvdQ inh -2.6, Wnt bcat act 57.5* and MITF TRPM1 HTS 56.5.
For Clc1ccc(CSc2nc3ccncc3[nH]2)cc1 the results were Vif imaging -5.5, Glyco luc inh -11.3, PvdQ inh -12.0, esBAF inh -27.4, Wnt bcat act 37.4* and MITF TRPM1 HTS 16.5.
CCOc1ccc(C(=O)NC2=NCCS2)cc1 was read as Wnt bcat act 12.4.
`C[C@@H]1CN([C@@H](C)CO)C(=O)Cc2cc(NC(=O)Cc3ccccc3)ccc2O[C@@H]1CN(C)S(=O)(=O)c1ccc(F)cc1` gave esBAF inh 3.5.
`Cc1ccc(C)c(NC(=O)c2ccccn2)c1` gave Vif imaging 7.0, Glyco luc inh 4.1, PvdQ inh -9.6, esBAF inh 19.4, Wnt bcat act 1.0 and MITF TRPM1 HTS 13.2.
Screening C[C@@H]1CCCCO[C@@H](CN(C)Cc2ccc(C(F)(F)F)cc2)[C@H](C)CN([C@H](C)CO)C(=O)c2cc(NC(=O)CCC(F)(F)F)ccc2O1 returned esBAF inh 0.1.
`COc1ccc(C(=Cc2ccccc2)C(=O)O)cc1` gave Vif imaging 5.8, Glyco luc inh -1.2, PvdQ inh 2.7, esBAF inh 2.0, Wnt bcat act 3.3 and MITF TRPM1 HTS -6.8.
Screening O=C(NCC[C@@H]1CC[C@H](NC(=O)C2CCCC2)[C@@H](CO)O1)c1ccc(F)cc1 returned esBAF inh -0.4.
`CCc1nonc1NC(=O)c1oc2ccc(F)cc2c1C` gave Vif imaging 7.9, Glyco luc inh 0.5, PvdQ inh -4.6, esBAF inh 24.9, Wnt bcat act 9.3 and MITF TRPM1 HTS 32.8.
`OC(c1ccc(-c2ccccc2)cc1)c1ncc(-c2ccccc2F)[nH]1` (stereo not drawn) gave Glyco luc inh 2.6, esBAF inh -6.5 and Wnt bcat act -0.7.
For Cc1cc(C(=O)COC(=O)c2cc(Cl)ccc2N)c(C)n1Cc1ccco1 the results were Vif imaging -3.7, Glyco luc inh -8.1, PvdQ inh 6.2, Wnt bcat act 10.2 and MITF TRPM1 HTS 106.5*.
COc1ccccc1CC(=O)Nc1ccc(NC(=O)c2cccs2)cc1 was read as Vif imaging -4.0, Glyco luc inh -2.8, PvdQ inh -10.8, esBAF inh 11.9, Wnt bcat act -1.4 and MITF TRPM1 HTS 30.6.
Screening COc1ccc2cc(C(=O)c3ccccc3)c(=O)oc2c1 returned Vif imaging -6.7, Glyco luc inh 0.4, PvdQ inh 9.2, esBAF inh 65.7* and MITF TRPM1 HTS 65.7.
For Oc1ccc(-c2nc3ccccc3s2)cc1 the results were Vif imaging -0.2, Glyco luc inh -12.7, PvdQ inh 16.7, esBAF inh -29.0, Wnt bcat act 47.0* and MITF TRPM1 HTS 46.3.
CCOc1ccc2nc(SCC3CC3(Cl)Cl)[nH]c2c1 (stereo not drawn) was read as Vif imaging 2.1, Glyco luc inh 1.9, PvdQ inh 0.5 and Wnt bcat act 34.6*.
O=C1N[C@H]2CC=C[C@H]2N(Cc2cccs2)c2ccccc21 was read as Vif imaging 6.0, Glyco luc inh 54.1*, PvdQ inh -7.3, esBAF inh 5.5, Wnt bcat act -1.8 and MITF TRPM1 HTS 8.9.
For CN(C)c1ncnc2c1ncn2-c1ccccc1 the results were Vif imaging -11.3, Glyco luc inh 6.8, PvdQ inh 1.7, esBAF inh 59.3*, Wnt bcat act 3.8 and MITF TRPM1 HTS 26.1.
Screening CSc1sc(C(=O)O)c(C)c1C(C)=O returned Vif imaging 56.3*, Glyco luc inh 0.6, PvdQ inh -17.4, esBAF inh 2.7, Wnt bcat act 0.8 and MITF TRPM1 HTS 2.9.
For CC(C)NC(=O)N(C)C[C@@H]1Oc2c(cccc2N(C)C)C(=O)N([C@H](C)CO)C[C@H]1C the results were esBAF inh 8.7.
CCCc1cn(CC[C@H]2CC[C@H](NS(=O)(=O)c3ccccc3Cl)[C@@H](CO)O2)nn1 was read as esBAF inh 1.0.
C[C@H](NC(=O)C[C@H]1C=C[C@H](NS(=O)(=O)c2cccc(F)c2)[C@H](CO)O1)c1ccccc1 was read as esBAF inh 0.4.
Screening CCCNC(=O)C[C@@H]1CC[C@@H]2[C@@H](COc3ccc(NC(=O)Nc4ccccc4)cc3C(=O)N2C)O1 returned esBAF inh -2.5.
Screening C[C@H]1CN([C@@H](C)CO)C(=O)c2ccccc2-c2ccccc2CO[C@@H]1CN(C)C(=O)Nc1cccc(C(F)(F)F)c1 returned esBAF inh 0.7.
C/C(=N/NC(=O)c1ccncc1)c1ccc(NC(=O)c2ccc(Cl)cc2Cl)cc1 was read as Vif imaging 1.0, Glyco luc inh -1.0, PvdQ inh -6.8, Wnt bcat act 23.8 and MITF TRPM1 HTS 87.6*.
